Compound activity deposited in PubChem BioAssay by National Center for Advancing Translational Sciences (NCATS).
ALDH1A1 block = qHTS Assay for Inhibitors of Aldehyde Dehydrogenase 1 (ALDH1A1); 220,000 tested, 7.3% active; Aldehyde dehydrogenase 1A1 (Homo sapiens), P00352; Purified ALDH1A1, NADH fluorescence, propionaldehyde substrate; Potency, µM (top dose mostly 75.3 µM), for the others: at the highest dose activity, negative = inhibition, actives largely listed as inhibitors;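 also: plate controls were no enzyme wells and a reference inhibitor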
HPGD inh = qHTS Assay for Inhibitors of HPGD (15-Hydroxyprostaglandin Dehydrogenase) | 15-hydroxyprostaglandin dehydrogenase [NAD(+)] (Homo sapiens), P15428 | purified HPGD, NADH fluorescence kinetic, PGE2 substrate | Potency, µM, for the others: at the top dose activity change, negative = inhibition, hits mostly inhibitors | 150,000 tested, 4.3% active
Target sequence (P15428 whole entry, looked up): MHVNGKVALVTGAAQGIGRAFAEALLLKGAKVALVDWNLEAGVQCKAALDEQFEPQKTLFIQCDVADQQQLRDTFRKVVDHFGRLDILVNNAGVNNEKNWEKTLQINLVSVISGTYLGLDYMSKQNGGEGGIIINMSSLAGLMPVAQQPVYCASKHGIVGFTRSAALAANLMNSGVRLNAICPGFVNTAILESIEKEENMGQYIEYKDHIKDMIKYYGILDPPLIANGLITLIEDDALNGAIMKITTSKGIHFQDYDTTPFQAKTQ
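NADH formation kinetics: reaction with 30 uM PGE2 and 1 mM NAD+ (final), 20 nM enzyme, Tris-HCl pH 8 with Tween 20, after 15 min compound preincubation at room temperature. Fluorescence change, last versus first of five reads.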
JMJD2E inh = qHTS Assay for Inhibitors of Human Jumonji Domain Containing 2E (JMJD2E) | Lysine-specific demethylase 4E (Homo sapiens), B2RXH2 | JMJD2E catalytic domain, FDH-coupled NADH fluorescence (FDH is formaldehyde dehydrogenase) | Potency, µM (titrated, usually from 57.1 µM), without a hit: at the highest dose activity change, negative = inhibition, actives largely listed as inhibitors | 230,000 tested, 1.6% active | AID 2147, 2009;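 also: 0% = wells with enzyme and -100% = buffer wells without enzyme; nearly all actives have a fitted effect of over 50% in size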
Target sequence (B2RXH2 1-337 limits assumed): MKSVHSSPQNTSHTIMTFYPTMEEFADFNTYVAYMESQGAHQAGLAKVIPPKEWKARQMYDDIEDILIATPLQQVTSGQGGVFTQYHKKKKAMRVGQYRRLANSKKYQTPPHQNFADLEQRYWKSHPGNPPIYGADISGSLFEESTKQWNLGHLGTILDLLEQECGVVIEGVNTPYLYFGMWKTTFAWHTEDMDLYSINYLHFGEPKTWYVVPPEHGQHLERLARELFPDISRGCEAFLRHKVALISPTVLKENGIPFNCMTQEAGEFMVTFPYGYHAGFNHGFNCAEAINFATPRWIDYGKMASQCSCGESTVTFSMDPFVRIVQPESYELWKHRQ
Tau ThT inhib = qHTS for Inhibitors of Tau Fibril Formation, Thioflavin T Binding; Microtubule-associated protein tau (Homo sapiens), P10636; Potency, µM (top dose mostly 57.4 µM), inactives show top-dose activity, negative = inhibition, most hits filed as inhibitors; AID 1460, 2008; 270,000 tested, 2.1% active; recombinant tau K18 P301L, heparin-induced fibrillization, ThT fluorescence; active = well fitted curve in the direction sought with a large enough effect; inconclusive = small, poorly fitted or top-dose-only effect, or another doubt; inactive = no such curve, though single readings can be large; an effect the other way counts as inactive or inconclusive; also: nearly all actives have a fitted effect of over 55% in size
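K18 P301L tau (15 uM + 0.24 uM Alexa 594-tagged), heparin 20 uM, NaOAc pH 7, 6 h 37 C; ThT 30 uM, 1 h RT, ex 450/em 510 nm.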
Tau FP inhib = qHTS for Inhibitors of Tau Fibril Formation, Fluorescence Polarization; Potency, µM (doses to about 57.7 µM), for inactives: at the highest dose activity, negative = inhibition, hits mostly inhibitors; 280,000 tested, 0.39% active; K18 P301L tau heparin fibrillization, Alexa594 FP, 6 h; Microtubule-associated protein tau (Homo sapiens), P10636; active = well fitted curve in the direction sought with a large enough effect; inconclusive = small, poorly fitted or top-dose-only effect, or another doubt; inactive = no such curve, though single readings can be large; an effect the other way counts as inactive or inconclusive; also: nearly all actives have a fitted effect of over 55% in size
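Recombinant K18 P301L […], labeled with Alexa 594 at 0.24 uM over 15 uM unlabeled; heparin inducer 20 uM final; 37 C, 6 hr; FP endpoint.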
Tau fluor counter = Counterscreen qHTS for Inhibitors of Tau Fibril Formation, Fluorescence Polarization | Potency, µM (doses to about 57.7 µM), without a hit: top-dose activity change, negative = decrease | 280,000 tested, 0.93% active | tau K18 P301L (four-repeat tau fragment) Alexa594 fluorescence, heparin fibrillization; active = well fitted curve in the direction sought with a large enough effect; inconclusive = small, poorly fitted or top-dose-only effect, or another doubt; inactive = no such curve, though single readings can be large; an effect the other way counts as inactive or inconclusive; also: nearly all actives have a fitted effect of over 55% in size
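Human K18 P301L tau (15 uM unlabeled plus 0.24 uM Alexa 594-labeled, final) in 100 mM sodium acetate pH 7 was mixed with compound and 20 uM heparin and incubated 6 hr at 37 C.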
Numbers without * were called inactive; ? = inconclusive; / = no result shown; [ ] = remark or other dose. Hits are enriched below; roughly 9.9% of the tested compounds scored in any of these assays. Unless noted, calls follow the shape of the dose curve; as a rule, active = well fitted inhibition curve with a large enough effect (not every such curve was filed as active); inconclusive = small, poorly fitted or top-dose-only effect, or another doubt; inactive = no such curve, though single readings can be large or run the other way. Unless noted, % is scaled to controls: 0 for no effect and ±100 for the full control effect; potency is read from the fitted curve at half-maximal effect.

SMILES	ALDH1A1 block	HPGD inh	JMJD2E inh	Tau ThT inhib	Tau FP inhib	Tau fluor counter
CC(=O)N1C(=O)/C(=C2\SC(=S)N(NS(=O)(=O)c3ccc(C)cc3)C2=O)c2ccccc21	13µM*	/	?	14µM*	?	?
Cc1cccc(OCCSCc2nc3ccccc3[nH]2)c1	-4%	-15%	-2%	-13%	3%	-19%
CC1=[N+](C)c2c(ccc3cccnc23)C1(C)C	?	/	?	7.1µM*	?	7.1µM*[fluorescent]
c1ccc(-c2nnn(CCN3CCCCC3)n2)cc1	-3%[13.5 µM]	-11%	/	/	/	/
Oc1oc(-c2ccccc2)nc1C=Nc1ccccc1	?	-22%	5%	?	6%	-28%
CCCN(C(=O)c1ccco1)c1nnc(-c2ccccc2C)s1	8.9µM*	/	10%	9%	2%	5%
O=C1c2[nH]nc(-c3ccccc3)c2C(c2ccccc2)N1c1cccc(C(F)(F)F)c1 (stereo unspecified)	/	/	/	-19%	?	?
Cc1nn(-c2ccccc2)c(Cl)c1CN(C(=O)CCl)c1ccc(Cl)cc1	7.1µM*	-22%	8%	-15%	7%	-4%
CCOC(=O)c1ccc(-c2ccc(/C=C(\C#N)C(=O)Nc3c(C)cccc3Cl)o2)cc1	/	/	/	11%	-6%	-7%
O=C(O)c1ccc(F)c(S(=O)(=O)Nc2cccc(F)c2)c1	7%	0%	/	/	/	/
CC(C)(C)c1cc[n+](/C(C(=S)Nc2ccccc2F)=C(/[O-])c2ccc3c(c2)OCCO3)cc1	14µM*	/	-18%	?	-4%	-20%
CN1/C(=C/C(=O)c2nc(S(C)(=O)=O)ncc2Cl)C(C)(C)c2ccccc21	?	?	-5%	5µM*	15%	-3%
CC1CCCN(CCC(=O)c2ccc(Br)cc2)C1 (stereo unspecified)	0.13µM*	4µM*	0%	?	12%	0%
CSc1ccc(C(=O)/C=C/c2ccc(N)cc2)cc1	?	-28%	-15%	16µM*	2%	?
O=C1Oc2ccccc2C(=O)/C1=C\N1C(=O)N/C(=C\c2ccccc2O)C1=O	?	-8%	/	/	/	/
Cc1ccc(S(=O)(=O)NC(C)(C)CSc2ncccn2)cc1	18µM*	/	-3%	13%	2%	20%
O/N=C/c1ccccc1Oc1ccccc1	?	16µM*	8%	-5%	-4%	-5%
CCOc1ccc(C(=O)NCc2ccco2)cc1	?	28µM*	4%	-18%	-4%	0%
O=S(=O)(c1ccccc1)C(/C=N\O)/C=C/c1ccccc1 (stereo unspecified)	11µM*	/	2%	?	1%	-12%
CN1CCN(S(=O)(=O)c2ccc(NC(=S)NC(=O)c3ccccc3)cc2)CC1	25µM*	?	8%	-14%	0%	-17%
Cc1cccnc1NC(=S)NCc1ccco1	13µM*	/	-16%	2%	0%	-3%
CN(C)C(=S)Nc1ccc(N2CCOCC2)cc1	1%	/	-8%	-21%	1%	-9%
Cc1ccccc1C(=O)Nc1cccc(C(=O)N/N=C/c2cc(Cl)cc([N+](=O)[O-])c2O)c1	1.3µM*	/	-3%	4µM*	7%	?
CCCCOCCOCCOCc1cc2c(cc1CCC)OCO2	10µM*	-11%	/	/	/	/
O=C(CC1Sc2ccc(C(F)(F)F)cc2NC1=O)Nc1ccc(Cl)c(C(F)(F)F)c1 (stereo unspecified)	/	/	/	-5%	11µM*	?
SMILES	ALDH1A1 block	HPGD inh	JMJD2E inh	Tau ThT inhib	Tau FP inhib	Tau fluor counter
O=C(Nc1ccc(F)cc1)C(c1ccccc1)N1CCN(S(=O)(=O)c2ccccc2)CC1 (stereo unspecified)	10µM*	-9%	-4%	-2%	-9%	-19%
COc1ccc(CCNC(=O)c2cc3c(=O)n(C)c4ccccc4c3n2C)c(OC)c1	/	/	?	/	0%	-16%
COc1ccc(NS(=O)(=O)c2ccc(-n3cccn3)cc2)cc1OC	/	/	/	-9%	-13%	-20%
COc1ccc(CNS(=O)(=O)c2cc3c(cc2Cl)N(C(C)=O)CCO3)cc1	/	/	/	1%	5%	-1%
COCCCNC(=O)CCCn1c(=O)[nH]c2ccccc2c1=O	-7%	-17%	-2%	-6%	1%	-9%
O=C(NCc1n[nH]c(=S)n1-c1ccccc1)c1ccc(S(=O)(=O)N2CCCCC2)cc1	11µM*	/	-5%	-3%	3%	0%
Cc1ccc(S(=O)(=O)c2c(Nc3ccc(C)c(C)c3)sc(C(=O)c3ccc4c(c3)OCO4)c2N)cc1	/	/	/	4%	-11%	-10%
CCN(CC)CC#CC(O)(c1ccccc1)c1ccccc1	9%	/	-6%	1%	-4%	11%[2.34 µM]
C=CCNC(=O)c1ccc(C)cc1Cl	7%	4µM*	2%	-3%	-5%	3%
CCN=c1scc(C)n1/N=C/c1cc(Br)c(O)c(Br)c1	?	/	?	?	15%	?
COc1c(Cl)cc(-c2noc(C)c2C(=O)NCc2ccccc2)cc1Cl	?	-14%	0%	-3%	-5%	-25%
O=C(CC1=NCCNC(c2ccccc2)C1)c1ccccc1O (stereo unspecified)	18µM*	25µM*	-12%	-15%	-5%	?
CCn1cc(C(=O)NCc2ccccc2Cl)cn1	7%	32µM*	-2%	2%	6%	1%
CCN(CC)c1ccc(N=Cc2cc(Br)ccc2O)cc1	7.9µM*	/	?	16µM*	?	?
COCc1cc(C)nc2sc(C(=O)NN)c(-n3cccc3)c12	0.5µM*	/	43%	-12%	-4%	-4%
COc1cccc(-c2nc(CS(=O)(=O)CC(=O)N3CCN(c4ccccn4)CC3)c(C)o2)c1	32µM*	-10%	-8%	-10%	-3%	0%
C=CC(=O)NN(C)c1ncc(C(F)(F)F)cc1Cl	8%	/	1%	-7%	2%	0%
O=C(O)C1Nc2c(O)cc(Cl)c([N+](=O)[O-])c2C2C=CCC12 (stereo unspecified)	13µM*	/	7.9µM*	7.9µM*	14µM*	7.1µM*[quencher]
O=C(C1=NOC(CNc2ncc(C(F)(F)F)cc2Cl)C1)N1CCOCC1 (stereo unspecified)	11%	/	13%	6%	8%	5%
CCN(C(=O)CSc1nc2nc(C)cc(C)n2n1)c1ccccc1	?	14µM*	1%	-4%	-6%	-8%
N#Cc1ccc(NC(=O)c2ccc3c(c2)nnn3C2CCCC2)cc1	/	/	/	3%	-13%	-3%
CC(=O)c1cc(-c2ccc(F)cc2)n(CC(=O)NC2CCC(C)CC2)c1C (stereo unspecified)	/	/	/	-12%	12%	-16%
